Compounds without any hit were thinned out: in the full panel of roughly 83,000, 20% have a hit.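 The test compound was applied at a single concentration to cells in 96-well plates for 48 hours, and percent growth was recorded.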 The source made the active and inactive calls. Rule for the calls: active = growth percent below 10; inactive = the rest.
The molecules below were run on MDA-MB-468 breast (assay: NCI-60 one-dose screen, 48 h (100 = growth as untreated, 0 = no growth, -100 = all killed)). Conditions: 10 µM unless noted.

Compound | growth
Nc1c(C(=O)Nc2ccncc2)sc2nc3c(cc12)CCCCCCCC3 | -75.7% (active)
CCn1cc(CNc2ccc(C(=O)Nc3cc4cc(OC)c(OC)cc4c(C)n3)cc2)cn1 | 41.8% (inactive)
Oc1c(Cl)cc(Cl)c2ccc(Cn3cc(-c4cc(C(F)(F)F)cc(C(F)(F)F)c4)nn3)nc12 | 18.6% (inactive)
O=C(/C=C/c1ccc(O)c(O)c1)N1CCN(c2ccc(Cl)cc2)CC1 | 39.7% (inactive)
C=CCn1c(C)nc2cc(Nc3nc(N4CCOCC4)nc4nc[nH]c34)ccc21 | 85.1% (inactive)
COC12C=C/C(=C(/C(=O)OCc3ccccn3)C(=O)CCCCCCCCC3(OC)C=C/C(=C(/C(=O)OCc4ccccn4)C(=O)CCCCCCCC1)O3)O2 | -32.5% (active)
COc1ccc(CN2CCc3c(Cl)nc(N)nc3C2=O)c(OC)c1 | 12% [100 µM] (inactive)
CC1=C(NCCN2CCCC2)C(=O)c2c(OCc3ccc(F)c(Cl)c3)cccc2C1=O | 67.1% (inactive)
Cc1cc(NC(=O)Nc2cc(Cl)ccc2C)no1 | 105% (inactive)
NC(=O)c1cc(Br)ccc1NC(=O)/C=C/c1ccccc1 | 27.8% (inactive)
COc1ccc2c(c1)OC1=C(C(=O)OC1)C2c1cc(OC)c2c(c1)OCCO2 (centres undefined) | 1.92% (active)
Nc1c(C(=O)c2ccc(Cl)cc2)sc(Nc2ccccc2)c1-c1nc2ccccc2s1 | 14.7% (inactive)
CCOC(=O)C1=C(c2ccccc2)N=c2s/c(=C/c3ccc(Br)cc3)c(=O)n2C1c1ccc(O)cc1 (centres undefined) | 83.7% (inactive)
CSc1nnc(-c2cc3c([nH]c4ccccc43)c(-c3cccc(O)c3)n2)n1-c1ccc(C)cc1 | 20.4% (inactive)
